# Assay outcomes as filed in PubChem BioAssay.
# HT1080-NT tox: qHTS for induction of synthetic lethality in tumor cells producing 2HG: qHTS for the HT-1080-NT fibrosarcoma cell line. HT-1080-NT fibrosarcoma viability, CellTiter-Glo ATP luminescence, 48 h. Potency, µM (doses to about 46.1 µM), without a hit: at the highest dose activity, negative = less viability, usual class: cytotoxic. 360,000 tested, 1.6% active;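 note: NT is the 2HG producing partner of a matched IDH1 knockdown line; potency is the fitted concentration of half-maximal effect; 0% = DMSO-treated cells and -100% = media-only wells without cells; nearly all actives have a fitted effect of over 55% in size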
#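 Luminescent CellTiter-Glo readout after 48 hours of compound exposure at 37 degrees C defined viability of HT-1080-NT cells. Activity was normalized to DMSO wells and cell-free media wells; concentration-response curves were fitted and assigned curve classes.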
# DT40 TDP1 CPT: qHTS for Inhibitors of human tyrosyl-DNA phosphodiesterase 1 (TDP1): qHTS in cells in presence of CPT | chicken DT40 Tdp1-/-;hTDP1 cells + 20 nM CPT, ATP luminescence, 48 h | Potency, µM (top dose mostly 46.2 µM), for inactives: top-dose activity change, negative = growth inhibition, actives largely listed as inhibitors | 420,000 tested, 12% active; note: potency is the fitted concentration of half-maximal effect; nearly all actives have a fitted effect of over 55% in size
#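 Chicken DT40 Tdp1-/- cells complemented with human TDP1, 400 cells/well, exposed to compounds plus 20 nM camptothecin for at least 48 h at 37 C; viability read as ATP content by CellTiter-Glo luminescence.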
# DT40 TDP1 no CPT: qHTS for Inhibitors of human tyrosyl-DNA phosphodiesterase 1 (TDP1): qHTS in cells in absence of CPT; DT40 Tdp1-/- hTDP1 cells, no CPT, ATP luminescence, 48 h; Potency, µM (titrated, usually from 46.2 µM), for inactives: at the top dose activity change, negative = growth inhibition, actives largely listed as inhibitors; 420,000 tested, 15% active; AID 686978, 2013; note: potency is the fitted concentration of half-maximal effect; nearly all actives have a fitted effect of over 55% in size
#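 Compound effects on proliferation are scored in DT40 Tdp1-/-;hTDP1 cells in the absence of CPT. ATP levels (CellTiter-Glo luminescence) are recorded after a ≥48 hr, 37 °C incubation.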
# HT1080 IDH1KD tx: qHTS for induction of synthetic lethality in tumor cells producing 2HG: qHTS for the HT-1080-IDH1KD cell line. 360,000 tested, 2% active. Potency, µM (titrated, usually from 46.1 µM), for the others: top-dose activity, negative = toxicity, hits mostly cytotoxic. HT-1080 IDH1 knockdown viability, ATP luminescence, 48 h. AID 686971, 2013;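 note: potency is the fitted concentration of half-maximal effect; 0% = DMSO wells and -100% = cell-free medium wells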
#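 Luminescent ATP read-out (CellTiter-Glo, 10 min at room temperature) after 48 h compound exposure at 37 °C gave viability of IDH1-knockdown HT-1080 cells. Activity was normalised to DMSO and cell-free wells, then fitted as concentration-response curves.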
# ELG1 DNA repair: qHTS screen for small molecules that inhibit ELG1-dependent DNA repair in human embryonic kidney (HEK293T) cells expressing luciferase-tagged ELG1 | HEK293T ELG1-luciferase reporter, luminescence, 16 h; DNA damage induced by 5-fluorouridine | AID 504467, 2011 | Potency, µM (top dose mostly 46.1 µM), inactives show top-dose activity change, negative = inhibition, hits mostly inhibitors | 330,000 tested, 2.3% active; note: potency is the fitted concentration of half-maximal effect; nearly all actives have a fitted effect of over 55% in size
#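 Cells (2,000 per well) received 5-fluorouridine plus test compound or DMSO and were incubated 16 hr at 37 °C, 5% CO2. Luciferase activity was read by luminescence 30 min after ONE-Glo addition; signal suppression marked inhibition of damage-induced ELG1 function.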
# IL-1B inflam inh: qHTS for Inhibitors of Inflammasome Signaling: IL-1-beta AlphaLISA Primary Screen; AID 743279, 2014; activity change, % at 57.5 µM; THP-1 LPS/ATP IL-1B secretion, AlphaLISA, 16 h; active compounds read low; 360,000 tested, 4.7% active; in the data active = activity change below about -50%; inconclusive = mostly about -30% to -49%
#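 Secreted IL-1B measured by AlphaLISA bead assay after 16 h compound exposure of THP-1 cells; compounds (final up to 57.5 uM) added 1 h before LPS (250 ng/mL) and ATP (1.25 mM) stimulation; lower signal means less secretion.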
# An asterisk follows results filed as active; ? = inconclusive; / = no result given; [ ] = another dose, or the depositor's remark. A selection: hits, their analogues and other compounds. The true share with any hit is near 19%. Unless noted, calls come from the whole dose curve; as a rule, active = well fitted curve in the direction sought with a large enough effect; inconclusive = small, poorly fitted or top-dose-only effect, or another doubt; inactive = no such curve, though single readings can be large; an effect the other way counts as inactive or inconclusive. Unless noted, % is set by controls: 0 for no effect and ±100 for the full control effect.
SMILES,HT1080-NT tox,DT40 TDP1 CPT,DT40 TDP1 no CPT,HT1080 IDH1KD tx,ELG1 DNA repair,IL-1B inflam inh
COc1ccc(OC)c(C2C3=C(CCCC3=O)Nc3nnnn32)c1 (stereo unspecified),5%,-10%,-15%,7%,16%,12
CN(c1ccccc1)S(=O)(=O)c1ccc(Cl)c(C(=O)OCC(=O)c2c(N)n(C)c(=O)n(C)c2=O)c1,-16%,23µM*,?,-13%,/,16
CCCOc1ccc(C(F)(F)F)cc1NS(=O)(=O)c1ccc(Cl)nc1,?,15µM*,?,?,-5%,-65*
COc1ccc(/C(N)=N/OC(=O)CCCc2ccccc2)cc1OC,5%,-2%,-14%,12%,?,21
CCC1(O)CC(c2ccccc2)=NN1C(=O)c1ccccc1F (stereo unspecified),7%,1%,-12%,4%,/,1
COc1ccc(CCN(C)C(=O)CN2C(=O)NC3(CCCCC3C)C2=O)cc1OC (stereo unspecified),-1%,-14%,-16%,7%,1%,-5
Cc1ccc(N=C2NC(=O)/C(=C\c3ccc(C)s3)S2)cc1,28%,-16%,?,29%,-13%,-11
Cc1ccc(-n2c(=O)c3cccnc3n2CC(=O)Nc2cc(C)cc(C)c2)cc1,/,?,-100%,/,/,/
Cc1ccc(C)c(N(CC(=O)NCCc2ccccc2)C(=O)CCC(=O)Nc2ccccn2)c1,-17%,-13%,-26%,-18%,7%,-12
Nc1ncnc2c1nc(-c1ccccc1)n2C1OC(CO)C(O)C1O (stereo unspecified),2%,0%,-5%,?,/,-50*
O=c1nc2n(CCO)c3ccccc3cc-2c(=O)[nH]1,11%,13%,5%,2%,/,4
O=C(N/N=C(\c1ccccc1)c1ccccn1)c1ccccc1Cl,-15%,?,?,?,?,-104*
O=C(NCc1cccnc1)c1cc(C2CCCCN2C(=O)c2ccccc2)on1 (stereo unspecified),?,?,?,9%,/,14
CC(C)(C)OC(=O)N1CCC(c2c(C(=O)NCc3cccs3)cnn2-c2cccc(F)c2)CC1,/,?,16µM*,/,/,/
O=C(CSc1nc(=O)n2ccccc2n1)N1N=C(c2cccs2)CC1c1ccc(F)cc1 (stereo unspecified),-2%,-26%,?,-22%,-2%,-7
O=C(CN(C(=O)c1csnn1)c1cccc(Cl)c1)NC1CCCCC1,9%,-1%,-15%,1%,-11%,6
O=C(Nc1cccc(-c2nc3ccccc3s2)c1)c1cc(-n2cnnc2)ccc1Cl,?,9.2µM*,16µM*,?,?,?
N#CC(=C1C=CC(=NO)C(Cl)=C1)c1ccc(Cl)cc1,-22%,4.6µM*,3.7µM*,?,/,-54*
COCCCNC(=O)C1CCN(C(=O)c2cnn(-c3ccccc3)c2-n2cccc2)CC1,/,-3%,-4%,/,/,/
O=C(NCc1cccc(Br)c1)C1CC(c2cc(C(F)(F)F)cc(C(F)(F)F)c2)=NO1 (stereo unspecified),11%,-33%,-7%,14%,/,17
CSc1nc(NS(=O)(=O)c2ccc(F)cc2F)nn1C,10%,-16%,0%,8%,6%,15
CC(C)CN1C(Nc2ccccc2)=NC[C@@H]1C,9%,0%,14%,11%,-13%,12
COC(=O)c1cc(CNC(=O)c2ccccc2F)cc(NC(=O)c2ccccc2OC)c1,/,-17%[9.04 µM],23µM*,/,/,/
O=C(CC1(O)C(=O)N(Cc2ccccc2)c2ccccc21)c1ccncc1 (stereo unspecified),-1%,3.7µM*,3.7µM*,-3%,2%,41
Nc1c(Cl)c(Cl)nc(C(=O)OCC(=O)N2CCCC2=O)c1Cl,4%,1%,-28%,6%,27%,13
SMILES,HT1080-NT tox,DT40 TDP1 CPT,DT40 TDP1 no CPT,HT1080 IDH1KD tx,ELG1 DNA repair,IL-1B inflam inh
CC(=O)OC1CCC23CC1(C)CCC2C(C)(C)CC3OC(C)=O (stereo unspecified),/,-7%,-27%,/,/,/
Cc1cccc2nc(-c3cccnc3)c(Nc3ccccc3)n12,-5%,-28%,?,-7%,18µM*,?
CC(=O)c1cccc(NC(=S)NC2CCCCCCC2)c1,-3%,-2%,2%,-9%,10%,-6
NC(=O)NCC(N)C(=O)O (stereo unspecified),/,1%,-5%,/,/,/
COc1cc(NC(=O)c2ccccc2)c(OC)cc1NC(=O)CN1C(=O)NC2(CCCCC2C)C1=O (stereo unspecified),3%,-31%,-29%,0%,-21%,0
N=C(N)n1cccn1,/,-2%,-1%,/,/,/
Cc1cccc(NC(=O)CSc2nc(=O)n(Cc3cccnc3)c3c2CCC3)c1C,/,9%,-21%,/,/,/
CC(=O)c1ccc(N2CCN(C(=O)c3ccc(-c4ccccc4)cc3)CC2)cc1,-8%,?,13µM*,-9%,-14%,3
C=CCOC(=O)C1=C(C)NC(SC)=C(C#N)C1c1cccs1 (stereo unspecified),9.2µM*,?,?,18µM*,-19%,-12
COc1cc(SC)ccc1C(=O)Nc1cccc(C)n1,-7%,?,5.8µM*,-7%,?,-70*
Cc1nc2ccc(NS(=O)(=O)c3c(C)c(C)cc(C)c3C)cc2s1,?,?,21µM*,23µM*,/,9
O=C(c1ccco1)N1N=C(c2cccs2)CC1c1ccco1 (stereo unspecified),5%,1%,10%,23%,?,16
Cc1c(C(=O)OC2CCC(C)CC2)[nH]c2c1C(=O)CC(c1ccc(F)cc1)C2 (stereo unspecified),/,?,18µM*,/,/,/
